The values that follow come from PubChem BioAssay (NCI).

This is part of a sample that, as a whole, favours compounds with a hit. Of some 79,000 tested, about 15% had one in any assay. A number with no mark means an inactive call. Activity calls are given as the source filed them. No stated cut-off is given here; in the data, active means growth inhibition above about 70%; inactive means the rest. Where a SMILES comes first, the peptide text is derived from it.

Assay [1] is described as follows: NCI Yeast Anticancer Drug Screen. Data for the rad50 strain (AID 155).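 Further: 0% = growth of vehicle-only cultures of the same strain.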 The following applies: S. cerevisiae rad50 strain growth inhibition; at 50.0 µM; stronger effect = higher value. The procedure, abridged:
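Readout: growth inhibition relative to vehicle-treated cultures. Compound exposure was carried out in a genetically defined yeast strain deficient in DNA damage repair.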

Assay [2] can be described thus: NCI Yeast Anticancer Drug Screen. Data for the mec2-1 strain (AID 157). The following applies: S. cerevisiae mec2-1 strain, at 50.0 µM, stronger effect = higher value. The procedure, abridged:
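Vehicle-treated cultures served as reference for growth inhibition of compound-exposed mec2-1 yeast.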

Assay [3] is described as follows: NCI Yeast Anticancer Drug Screen. Data for the sgs1 mgt1 strain (AID 161).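 Further: 0% = growth of cultures given vehicle only.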 As to conditions: S. cerevisiae sgs1 mgt1 strain, at 50.0 µM, stronger effect = higher value. The procedure, abridged: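 Genetically altered yeast, compound exposure, growth inhibition relative to vehicle.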
A short description of assay [4]: NCI Yeast Anticancer Drug Screen. Data for the cln2 rad14 strain (AID 165).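 Further: 0% = growth equal to vehicle treated cultures.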 The following applies: S. cerevisiae cln2 rad14 strain, at 50.0 µM, stronger effect = higher value. The procedure, abridged: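 Each compound was tested on cln2 rad14 yeast. Inhibition of growth was calculated against vehicle-exposed controls.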
The nature of assay [5]: NCI Yeast Anticancer Drug Screen. Data for the bub3 strain (AID 167). As to conditions: S. cerevisiae bub3 mutant strain, at 50.0 µM, stronger effect = higher value. In outline:
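Readout: yeast growth inhibition, expressed relative to vehicle-only wells. The test organism is a mutant strain from a panel with lesions in DNA repair or checkpoint genes.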

Assay [6] in a line: NCI Yeast Anticancer Drug Screen. Data for the mlh1 rad18 strain (AID 175). As to conditions: S. cerevisiae mlh1 rad18 strain growth inhibition; at 50.0 µM; stronger effect = higher value. In outline: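 Vehicle-treated cultures served as the reference for growth inhibition in a yeast strain carrying DNA damage repair alterations exposed to each compound.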

As for `CCCCOC(=O)C(C)OC(=O)OC` (stereo not given), the growth inhibition was -21.1% in assay [1]; -13% in assay [2]; -2.25% in assay [3]; -28.8% in assay [4]; -15.7% in assay [5]; 8% in assay [6].
With `O=[N+]([O-])c1cccc(/C=N\NS(=O)(=O)c2ccc(Cl)cc2)c1O`, the growth inhibition in assay [1] is -11.7%; in assay [2] it was -13.3%; in assay [3], -11.8%; in assay [4], -2.3%; in assay [5], -38.4%; in assay [6] it was -5.9%.
Consider `O=C(N/N=C/c1ccccc1F)c1ccncc1`, for which the growth inhibition in assay [1] was 1.1%; in assay [2] it was 5%; in assay [3], -0.95%; in assay [4], -24.4%; in assay [5], -7.65%; in assay [6], 23.9%.
`C=CC(C)(O)/C=C/C=C(\C)C(CC1OC1(C)C)OC(=O)/C(C)=C\C` (stereo not given): the growth inhibition in assay [1] is -10.8%; in assay [2] it was -16.9%; in assay [3] it was 3.55%; in assay [4], 10.3%; in assay [5], -19.6%; in assay [6], -64.1%.
Consider `COc1cccc(Nc2sc(C(=O)c3cc4cc(Cl)ccc4o3)c(N)c2C#N)c1`, for which the growth inhibition in assay [1] was -11.1%; in assay [2] it was -8.65%; in assay [3] it was -20.6%; in assay [4], -2.75%; in assay [5] it was -3.55%; in assay [6], -7.55%.
For `CN=C(Nc1cccc(C(F)(F)F)c1)SCc1ccc(N=C=S)cc1`, the growth inhibition is 9.7% in assay [1]; 28.3% in assay [2]; 60% in assay [3]; 10.2% in assay [4]; 38.8% in assay [5]; 38.5% in assay [6].
For `CCOC(CN=CC1CCC=CO1)OCC` (stereo not given), the growth inhibition in assay [1] is 10.9%; in assay [2], -5.35%; in assay [3], 2.85%; in assay [4], -1.55%; in assay [5], -1.5%; in assay [6], 6.65%.
In the case of `O=C(NN(C(=O)c1ccc([N+](=O)[O-])cc1)c1ccccc1)c1ccc([N+](=O)[O-])cc1`, the growth inhibition in assay [1] is 3.1%; in assay [2], 14.2%; in assay [3], 14.1%; in assay [4], 21.4%; in assay [5] it was 12.8%; in assay [6], 13.2%.
Turning to `CCC(C(O)c1ccc(Cl)cc1)C(O)(C(F)(F)F)C(F)(F)F` (stereo not given), the growth inhibition in assay [1] was 99.4% (active); in assay [2], 99.5% (active); in assay [3], 99.6% (active); in assay [4], 99.5% (active); in assay [5], 99.3% (active); in assay [6], 99.4% (active).
`COc1ccc(/C=C2/CSCC3=C2NC(=S)NC3c2ccc(OC)c(OC)c2OC)c(OC)c1OC` (stereo not given): the growth inhibition in assay [1] is 12.8%; in assay [2], 13.9%; in assay [3], 37%; in assay [4], 34.6%; in assay [5], 48.4%; in assay [6], 10.9%.
Take `C[Si](C)(C)CSCCO`: the growth inhibition was -13.7% in assay [1]; -6.45% in assay [2]; -20.8% in assay [3]; -16.1% in assay [4]; -14.7% in assay [5]; -1.6% in assay [6].
As for `N#Cc1ccc(CCc2ccc(Cl)cc2)cc1`, the growth inhibition in assay [1] is -6.85%; in assay [2], -17.2%; in assay [3], -6.9%; in assay [4], -41.1%; in assay [5], 1.3%; in assay [6], -9.8%.
As to `CCOC(=O)c1n[nH]c(C)c1C/C(=N/O)c1ccccc1`, the growth inhibition in assay [1] was -14.3%; in assay [2], -24.4%; in assay [3] it was -8.25%; in assay [4], -14.9%; in assay [5] it was -14.9%; in assay [6] it was -35.9%.
`CC(C)CC(N)C(=O)NC(C)C(=O)NC(CC(C)C)C(=O)O` (stereo not drawn) (H-Leu-Ala-Leu-OH; configuration not given here): the growth inhibition in assay [1] was 5.95%; in assay [2], 21.4%; in assay [3], 10.9%; in assay [4], 1.9%; in assay [5], 0.5%; in assay [6] it was -3.1%.
For `Cc1c2c(cc3c1[nH]c1ccccc13)C(=O)c1ccccc1C2=O`, the growth inhibition in assay [1] was 75.5% (active); in assay [2], 68.5%; in assay [3], 75.8% (active); in assay [4], 75.3% (active); in assay [5], 68.1%; in assay [6] it was 83.3% (active).
As to `NNC(=O)NN1C(=O)c2cc(S(=O)(=O)O)cc3c(N)c(S(=O)(=O)O)cc(c23)C1=O`, the growth inhibition in assay [1] was 35.2%; in assay [2], -3.05%; in assay [3] it was 14.6%; in assay [4], 6.35%; in assay [5], -5.45%; in assay [6], 10.3%.
`CN1C(=O)CC(c2cccc(C3CC(=O)N(C)C3=O)n2)C1=O` (stereo not given): the growth inhibition in assay [1] was -18.6%; in assay [2], -23.7%; in assay [3], -17.6%; in assay [4], -5.8%; in assay [5], -11.7%; in assay [6], -13.7%.
Consider `c1ccc(-c2ccccc2-c2ccccc2-c2ccccc2)cc1`, for which the growth inhibition is -58.8% in assay [1]; -5.6% in assay [2]; -5.9% in assay [3]; -39.5% in assay [4]; 21.5% in assay [5]; -12.3% in assay [6].
As to `Nc1ncnc(N2CCOCC2)n1`, the growth inhibition was -28.8% in assay [1]; -41.3% in assay [2]; -8.15% in assay [3]; 0.95% in assay [4]; -14.9% in assay [5]; -8.3% in assay [6].
Take `CCOC(=O)CCC(C)(C#N)c1ccccc1` (stereo not given): the growth inhibition in assay [1] was -2.35%; in assay [2] it was 0.65%; in assay [3], 2.5%; in assay [4], -9.1%; in assay [5] it was 5.75%; in assay [6], -0.05%.
